Compounds with a hit are over-represented: about 1.1% of the library has one in this group of screens.
IP6K1 inh: Primary qHTS assay for small molecule inhibitors of Inositol hexaphosphate kinase 1 (IP6K1) | IP6K1 kinase, ADP-Glo luminescence, 2 h; hits give low values | Inositol hexakisphosphate kinase 1 (Homo sapiens), Q92551 | activity change, % (series mostly up to about 58 µM) | AID 1645851, 2021 | 140,000 compounds, 0.81% hits; in the data active = activity change below about -25%
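ADP-Glo luminescence measures ADP made by human IP6K1 during a 2 h RT reaction with ATP/IP6 (mix at 1.3 mM/130 uM); top library doses 57.5 and 19.1 uM final.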
GPT2 inhibitor: Primary qHTS assay for inhibitors of Glutamate pyruvate transaminase 2 (GPT2) | Alanine aminotransferase 2 (Homo sapiens), Q8TD30 | Recombinant GPT2, coupled pyruvate oxidase/HRP Amplex Red fluorescence | Potency, µM (series often up to 57.7 µM), without a hit: at the highest dose activity change, negative = inhibition, actives largely listed as inhibitors | 100,000 compounds, 0.25% hits | AID 1671188, 2021; note: potency is the fitted concentration of half-maximal effect; nearly all actives have a fitted effect of over 60% in size
Target sequence (Q8TD30 whole entry, looked up): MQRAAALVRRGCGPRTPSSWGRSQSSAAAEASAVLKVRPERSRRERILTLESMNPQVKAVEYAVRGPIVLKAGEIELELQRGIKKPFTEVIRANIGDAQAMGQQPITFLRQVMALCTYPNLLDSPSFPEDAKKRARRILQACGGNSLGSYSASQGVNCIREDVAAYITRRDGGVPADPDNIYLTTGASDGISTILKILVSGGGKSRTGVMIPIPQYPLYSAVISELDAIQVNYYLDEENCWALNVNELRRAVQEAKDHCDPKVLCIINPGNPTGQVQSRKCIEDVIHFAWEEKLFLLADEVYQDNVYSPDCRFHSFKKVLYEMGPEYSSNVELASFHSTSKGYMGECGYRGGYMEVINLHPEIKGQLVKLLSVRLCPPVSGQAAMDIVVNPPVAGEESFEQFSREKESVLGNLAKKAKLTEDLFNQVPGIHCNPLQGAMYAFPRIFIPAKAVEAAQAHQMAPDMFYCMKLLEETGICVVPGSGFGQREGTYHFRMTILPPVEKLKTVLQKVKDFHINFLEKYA
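Fluorescence of coupled pyruvate oxidase/HRP/Amplex Red system (50uM Amplex, 30 min, dark) reports pyruvate formed by GPT2. Enzyme reaction: 10ng/uL GPT2, 2mM L-alanine, 250uM a-KG, 30 min room temperature, pH 7.5; 50uM AOA control.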
HEK293 viab: GF-AFC viability counterscreen for inhibitors of alpha-synuclein gene (SNCA) expression. HEK-293-SNCA-luc viability, GF-AFC fluorescence, 24 h. Potency, µM (top dose mostly 57.1 µM), without a hit: at the top dose activity change, negative = cytotoxicity, usual class: cytotoxic. 150,000 compounds, 0.12% hits;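 note: potency is the fitted concentration of half-maximal effect; 0% = DMSO-treated cells and -100% = medium-only wells without cells; nearly all actives have a fitted effect of over 30% in size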
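Cytotoxicity counterscreen: after 24 h compound treatment of genome-edited SNCA-luciferase HEK-293 cells, live-cell protease substrate GF-AFC read by fluorescence after 30 min; activity scaled between DMSO (0%) and medium-only (-100%), curves Hill-fitted.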
SNCA expr inhib: Primary qHTS assay for inhibitors of alpha-synuclein gene (SNCA) expression. HEK-293 SNCA-luciferase knock-in, luminescence, 24 h. Potency, µM (titrated, usually from 57.2 µM), without a hit: at the top dose activity change, negative = inhibition, actives largely listed as inhibitors. 140,000 compounds, 0.17% hits. AID 1671194, 2021;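 note: potency is the fitted concentration of half-maximal effect; plate controls were DMSO cells for no effect and cell-free wells for full effect; nearly all actives have a fitted effect of over 45% in size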
* = called active by the depositor; ! = repeats disagree; [ ] = dose if it differs, or a comment. Unless noted, calls come from the whole dose curve; as a rule, active = well fitted curve in the direction sought with a large enough effect; inconclusive = small, poorly fitted or top-dose-only effect, or another doubt; inactive = no such curve, though single readings can be large; an effect the other way counts as inactive or inconclusive. Unless noted, % is set by controls: 0 for no effect and ±100 for the full control effect.

For O=c1cc(O)cc(/C=C/c2ccc(O)c(O)c2)o1 the results were GPT2 inhibitor 6.31µM*, HEK293 viab -6.5% and SNCA expr inhib -14.6%.
Screening CCOC(=O)c1c(C)n(-c2ccccc2)c2ccc(OC(=O)c3ccccc3NC(=O)C(C)C)cc12 returned IP6K1 inh -13.2, HEK293 viab inconclusive and SNCA expr inhib inconclusive.
Screening CC1(C)CC[C@]2(C(=O)O[C@@H]3O[C@H](CO)[C@@H](O)[C@H](O)[C@H]3O)CC[C@]3(C)C(=CCC4[C@@]5(C)C[C@H](O)[C@H](O[C@@H]6OC[C@@H](O)[C@H](O)[C@H]6O)[C@@](C)(CO)C5CC[C@]43C)C2C1 (stereo partly specified) returned IP6K1 inh 1.3, GPT2 inhibitor -4.8%[17.1 µM] and HEK293 viab -11.3%[12.5 µM].
For Cc1ccc(-c2cn3c(n2)sc2cc(C(=O)NCCCN4CCCCC4)ccc23)cc1 the results were IP6K1 inh -9.4, HEK293 viab 25.1µM* and SNCA expr inhib inconclusive.
For O=C1NCCOCCCN(S(=O)(=O)c2cccs2)[C@H]2CCC[C@@H]12 the results were IP6K1 inh 4.9, GPT2 inhibitor -13.7%, HEK293 viab 6.3% and SNCA expr inhib 29.2%.
For O=C(Cc1c[nH]c2ncc(-c3ccc(Oc4ccccc4)cc3)cc12)N1CCOCC1 the results were IP6K1 inh -7.1, GPT2 inhibitor -3.3%[88.5 µM], HEK293 viab inconclusive and SNCA expr inhib 25.1µM*.
Screening Cc1[nH]c(C=C2C(=O)Nc3ccc(S(=O)(=O)N(C)c4cccc(Cl)c4)cc32)c(C)c1C(=O)N1CCN(C)CC1 returned GPT2 inhibitor inactive, HEK293 viab inconclusive and SNCA expr inhib -33.1%.
`NC(=O)CCn1cc(CN(CCO)Cc2ccccc2F)c2ccccc21` gave IP6K1 inh 3.6, GPT2 inhibitor -2.6%, HEK293 viab 20.3% and SNCA expr inhib 3.3%.
`Cc1ccc(C(=O)Nc2nnc(S(=O)(=O)N3c4ccccc4CC3C)s2)cc1` (stereo unspecified) gave IP6K1 inh -2.0, HEK293 viab -2.5% and SNCA expr inhib 18.8%.
Screening CCc1nnc(NC(=O)c2nc(S(=O)(=O)Cc3cccc(C)c3)ncc2Cl)s1 returned IP6K1 inh -4.1, HEK293 viab 20µM* and SNCA expr inhib inconclusive.
`CC1CCCN(C(=O)c2cc3ccc4cccnc4c3[nH]2)C1` (stereo unspecified) gave IP6K1 inh -5.2, HEK293 viab inconclusive and SNCA expr inhib 2.24µM*.
For N#CC[C@@H](NC(=O)C1=C[C@@H](N)[C@@H](O)[C@H](O)C1)C(N)=O the results were IP6K1 inh 13.2, GPT2 inhibitor -11.9%[88.5 µM], HEK293 viab 1.7%[87.6 µM] and SNCA expr inhib 69.6%[87.6 µM].
`COc1ccc(C(=O)N2CCC3(C2)C(=O)N(Cc2ccccc2)c2ccccc23)cc1` (stereo unspecified) gave IP6K1 inh -6.6, GPT2 inhibitor inactive, HEK293 viab 11.2µM* and SNCA expr inhib inconclusive.
`CCOC(=O)C1CCCN(Cc2cn3c(-c4ccc(Br)cc4)nnc3s2)C1` (stereo unspecified) gave IP6K1 inh -9.5, HEK293 viab -16.4% and SNCA expr inhib -12.4%.
Screening C=CCN1CCN(C(=O)c2ccc3c(c2)C(O)CCCCCN3C)CC1 (stereo unspecified) returned IP6K1 inh -8.3, GPT2 inhibitor inactive, HEK293 viab 0.9% and SNCA expr inhib 9.4%.
`Cc1cc(Cl)ccc1-n1nc(C)c([C@@H]2C=C[C@@H](NC(=O)CCC(=O)O)C2)c1C` gave IP6K1 inh 3.6, GPT2 inhibitor 3.7%[88.5 µM], HEK293 viab -0.9%[87.6 µM] and SNCA expr inhib -12.3%[87.6 µM].
Cn1c(SCc2cc(=O)c3cc(Cl)ccc3[nH]2)nnc1-c1ccccc1 was read as IP6K1 inh -13.9, HEK293 viab 1.1% and SNCA expr inhib -4.1%.
`COc1cc(-n2cnc3cc(-c4ccc(Cl)cc4)sc3c2=O)ccc1OCCN1CCCC1` gave IP6K1 inh 19.1, GPT2 inhibitor inactive and HEK293 viab 11.9µM*.
Cn1nc(C(=O)NCc2ccccc2)c2c1-c1ccccc1SC2 was read as IP6K1 inh -22.4, HEK293 viab -6.3% and SNCA expr inhib 53.1%.
COc1ccc(C=CC(=O)Nc2ccccc2C(=O)O)cc1OC was read as GPT2 inhibitor 5.0%, HEK293 viab -6.5% and SNCA expr inhib 1.52µM*.
C[n+]1cc2c3c(ccc2c2ccc4cc5c(cc4c21)OCO5)OCO3 was read as IP6K1 inh -19.0, GPT2 inhibitor -32.2%, HEK293 viab 12.6µM*! and SNCA expr inhib inconclusive.
CC(C)NCC(O)c1ccc2ccccc2c1 (stereo unspecified) was read as IP6K1 inh 6.7, GPT2 inhibitor inactive, HEK293 viab -2.6%[23.9 µM] and SNCA expr inhib -10.7%[25.6 µM].
Screening O=C(CCC1CCN(c2cc(NC3CC3)ncn2)CC1)NCc1ccccc1Cl returned IP6K1 inh 15.2, GPT2 inhibitor -5.2%, HEK293 viab 7.4% and SNCA expr inhib 8.91µM*.
Screening O=C(Nc1ccc2c(N3CCOCC3)ncnc2c1)c1cccc(Cl)c1 returned IP6K1 inh 1.8, GPT2 inhibitor -4.4%, HEK293 viab -21.3% and SNCA expr inhib 10.5%.
O=C(NCc1ccccc1)c1ccc2nnc(-c3cccnc3)n2c1 was read as IP6K1 inh 20.3, GPT2 inhibitor 2.5%, HEK293 viab -29.4% and SNCA expr inhib 25.1µM*.
Screening O=C(NCc1cccc(Cl)c1)c1cn2cc(-c3cccc(C(F)(F)F)c3)sc2n1 returned IP6K1 inh 1.4, GPT2 inhibitor inactive, HEK293 viab -13.6%[87.6 µM] and SNCA expr inhib inconclusive.
COc1ccc(C(=O)Nc2ncc(-c3ccc(C(=O)O)cc3)s2)cc1 was read as IP6K1 inh -16.8, GPT2 inhibitor 4.0% and HEK293 viab -36.1%.
`NC1=N[C@H]2[C@H](CS[C@H]2CCCCC(=O)O)N1` gave GPT2 inhibitor 1.9%[27.3 µM], HEK293 viab -0.6%[23.9 µM] and SNCA expr inhib -28.2%[25.6 µM].
`Cc1[nH]nc2ccc(-c3cncc(OC[C@@H](N)Cc4ccccc4)c3)cc12` gave IP6K1 inh -6.1, GPT2 inhibitor -25.6%, HEK293 viab 9.47µM*! and SNCA expr inhib 0.171µM*.
Cn1c(C(=O)Nc2ccc(N3CCOCC3)cc2)cc2c1CCN(Cc1ccccc1)C2 was read as IP6K1 inh -8.2, GPT2 inhibitor 22.4µM*, HEK293 viab -14.4% and SNCA expr inhib 77.9%.
CCOC(=O)c1c(C)n(-c2ccccc2)c2ccc(OC(=O)c3ccccc3NC(=O)C(C)(C)C)cc12 was read as IP6K1 inh -17.0, HEK293 viab inconclusive and SNCA expr inhib 12.6µM*.
For COc1cc(C)ccc1OCCn1c(-c2ccc(Cl)cc2)nc2ccccc2c1=O the results were IP6K1 inh -7.5, HEK293 viab -7.9% and SNCA expr inhib -9.3%.
